EBV gp42 block – Epstein-Barr virus gp42 inhibitors, primary screen, biochemical, uHTS, fluorescence polarization | Fluorescence polarization binding assay, mP read-out | inhibition, % (tested at 21.74 µM) | 220,000 tested, 0.42% active; in the data active = inhibition above about 50%
Target sequence (Q1HVG2 whole entry, looked up): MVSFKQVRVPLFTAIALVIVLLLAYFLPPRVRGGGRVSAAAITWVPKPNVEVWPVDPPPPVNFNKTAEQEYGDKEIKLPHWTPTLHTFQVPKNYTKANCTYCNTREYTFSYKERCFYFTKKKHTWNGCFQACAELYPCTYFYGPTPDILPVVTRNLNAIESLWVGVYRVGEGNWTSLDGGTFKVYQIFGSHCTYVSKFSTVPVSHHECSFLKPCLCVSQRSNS
MEX-5 binding – MEX-5 zinc finger RNA-binding disruptors – biochemical, C. elegans, fluorescence polarization, MLPCN library, primary screen | Zinc finger protein mex-5 (Caenorhabditis elegans), Q9XUB2 | MEX-5/FITC-TCR2 RNA binding; hits give low values | activity score (negative = inhibition of binding), % at 10 µM | 300,000 tested, 0.38% active;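 active = inhibition past about -25% in most replicates, and total fluorescence under double the plate's negative control median, limit read from the data; inconclusive = replicates evenly split on the limit, or fluorescence at least double controls; inactive = too little inhibition in most replicates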;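 note: 0% = DMSO and -100% = 5 µM competing unlabeled TCR2 RNA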
ZTA DNA inh – blocks Epstein-Barr virus ZTA, an EBNA-1 counter-screen; AID 2234; 320,000 tested, 0.15% active; ZTA-DNA binding, fluorescence polarization; P03206; inhibition, % at 11 µM; in the data active = inhibition above about 33%
Target sequence (P03206 whole entry, looked up): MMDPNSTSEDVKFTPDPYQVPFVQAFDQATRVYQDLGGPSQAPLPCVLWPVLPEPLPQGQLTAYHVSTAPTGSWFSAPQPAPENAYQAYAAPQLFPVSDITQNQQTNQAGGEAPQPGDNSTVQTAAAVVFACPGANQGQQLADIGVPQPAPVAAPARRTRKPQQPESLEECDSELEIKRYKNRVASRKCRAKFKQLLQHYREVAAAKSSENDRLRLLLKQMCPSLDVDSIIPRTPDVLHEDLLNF
EBNA-1 inhibitor – EBNA-1 DNA-binding inhibitors, primary screen, biochemical, fluorescence polarization | inhibition, % at 14.8 µM | 300,000 tested, 0.34% active | AID 1950, 2009; in the data active = inhibition above about 28%
Active calls of the source: *; ? = inconclusive; . = not tested or not shown. An excerpt weighted towards active compounds, which were near 1% of everything screened.

SMILES	EBV gp42 block	MEX-5 binding	ZTA DNA inh	EBNA-1 inhibitor
CCOc1ccc(N=Nc2c(=O)[nH]n3c(=O)cc(C)[nH]c23)cc1	-22.6	-51.0*	-2.7	4.2
NC(=O)c1nsc(C(=O)N(c2ccc(F)cc2)C(C(=O)NCC2CCCO2)c2c[nH]c3ccccc23)c1N (stereo not given)	.	-0.7	6.9	-1.3
COc1ccc(N/C=C/C(=O)c2ccc(C)cc2)c([N+](=O)[O-])c1	.	-3.0	10.5	1.4
CCN1CCN(CCCNC(=O)c2ccc(/C=C3/Oc4ccccc4N(Cc4cccc(C)c4)C3=O)cc2)CC1	.	-0.4	15.0	3.2
O=S(=O)(Nc1nc2ccccc2nc1N1CCN(c2ccccn2)CC1)c1ccc(Cl)cc1	63.8*	.	.	.
CCN(CC)S(=O)(=O)c1ccc(N2CCOCC2)c(NC(=O)COc2ccccc2C)c1	.	.	4.7	.
CCN1CCN(c2ccc(N3CCN(C(=O)c4ccc(Br)o4)CC3)nn2)CC1	.	-0.2	-28.3	-9.5
CN(C)c1ccc(N=Cc2nc(-c3ccccc3)oc2OC(=O)c2cccc(Br)c2)cc1	-2.1	-43.3*	-13.8	-7.9
COc1ccc(/C=C2\SC(=S)N(CCCC(=O)Nc3ccccn3)C2=O)cc1OC	75.9*	-21.0	3.7	-0.1
C[C@@H]1O[C@@H](Oc2c(-c3cc(O)c(O)c(O)c3)oc3cc(O)cc(O)c3c2=O)[C@H](O)[C@H](O)[C@H]1O	-4.0	-57.5*	-18.1	-8.6
COc1ccc2c(c1)c1nc3ccccc3nc1n2CCn1c(=O)oc2ccccc21	-1.2	?	-10.8	2.5
Cc1ccc(C(=O)ONc2ccc(N=NC(=O)c3ccccc3O)cc2)cc1	92.6*	-0.1	2.5	-12.8
Cc1cc(C)c(C(=O)N(C)C2CCCN(Cc3ccccc3F)C2)o1 (stereo not given)	.	-1.4	-0.3	2.2
O=C(NNC(=O)c1ccccc1F)c1ccco1	.	-3.7	6.1	3.5
CCCc1nn2c(N)c(/C=C3\C=Nc4ccccc43)c(=O)nc2s1	-11.6	-5.6	12.6	12.3
CC(=O)Nc1ccc(/C=C/C(=O)c2ccc3c(c2)OCCO3)cc1	.	-53.3*	10.8	1.9
COc1ccc2nc(N3CCCC3)c(C#N)cc2c1	126.7*	2.5	-15.3	-1.4
COc1ccc(OCCOC(=O)c2cc(S(=O)(=O)N3CCOCC3)c(Cl)cc2Cl)cc1	.	-1.9	1.7	13.7
CCN(CC)c1ccc(/C=C/c2cc(-c3ccccc3)c3ccccc3n2)cc1	68.3*	3.1	-0.4	-14.1
C(=N\Nc1nc2ccccc2[nH]1)/c1ccccn1	-2.2	-42.0*	.	.
O=C1c2cccc3c(N4CCCCC4)ccc(c23)C(=O)N1c1ccccc1O	40.1	-55.7*	10.5	-18.8
O=c1[nH]c(-[n+]2ccccc2)c(/C=N/NC([S-])=Nc2ccccc2)s1	1.9	-82.2*	-7.7	-7.0
CC(Sc1nnc(-c2ccncc2)n1-c1ccc(F)cc1)C(=O)NC1CC1 (stereo not given)	.	.	-4.3	.
O=C(c1ccc(S(=O)(=O)Cc2ccccc2F)c([N+](=O)[O-])c1)N1CCCCCC1	-7.2	2.1	2.5	1.7
CCOc1cc(C(=O)NC(C)CCc2ccccc2)cc(OCC)c1OCC (stereo not given)	.	2.2	-6.9	2.5
SMILES	EBV gp42 block	MEX-5 binding	ZTA DNA inh	EBNA-1 inhibitor
CCN(/N=C/C=C/c1ccccc1)c1cc(=O)n(C)c(=O)[nH]1	-9.5	0.8	-1.3	6.5
CCOC(=O)C1CCCN(C(=O)/C(=C/c2ccco2)NC(=O)c2ccccc2)C1 (stereo not given)	.	0.9	1.1	-3.6
O=C(O)c1cc(S(=O)(=O)N2CCCCC2)ccc1N1CCCCC1	.	.	13.1	.
COc1cccc(C(=O)NCCC(=O)NCc2cc(=O)n(C)c(=O)n2C)c1	.	-0.9	1.5	-3.0
Cc1cc(=O)n2[nH]c(=O)c(N=Nc3ccccc3)c2[nH]1	-8.7	-81.7*	5.7	6.9
O=C1c2ccccc2C(=O)N1/N=C/c1ccc(O)c(O)c1O	6.2	-53.2*	.	.
COc1cc(-c2ccc(Nc3ccccc3C(=O)O)c(OC)c2)ccc1Nc1ccccc1C(=O)O	69.5*	.	.	.
C=C1c2cc(OC)ccc2NC(=O)N1CC	51.7*	-2.4	-0.3	-1.7
C/C(=N\NC(=O)c1c(Cl)cnn1C)c1cccc(NC(=O)c2ccc(C)cc2)c1	.	1.0	5.6	3.5
Cn1c(=O)cc2c3c(c(N4CCCCC4)ccc31)C(=O)c1ccccc1-2	74.2*	-39.6*	-4.4	-3.7
COc1cc(C(=O)NNC(=O)COc2cccc(F)c2)ccc1OCC(=O)N1CCOCC1	.	.	0.5	.
CN(C)c1ccc(C=C2C(=O)OC(C)(C(C)(C)C)OC2=O)cc1 (stereo not given)	-192.4	-7.0	8.4	0.5
Cc1ncc(/C=C2\C(=O)Nc3ccccc32)[nH]1	-3.9	-40.1*	6.2	6.5
C(=N\Nc1nc2ccccc2[nH]1)/c1ccc2ncccc2c1	-7.2	-3.0	0.8	-1.9
Oc1ccc(C2C[C@H]3CC[C@@H]2C3)cc1O (stereo not given in full)	.	-65.1*	0.4	-21.4
Cc1cccc(-n2c(CNC(=O)c3ccc(S(=O)(=O)N4CCCCC4)cc3)n[nH]c2=S)c1	.	-1.8	10.8	2.0
Cn1cccc1C(=O)NCC(c1ccco1)N1CCCCC1 (stereo not given)	.	-1.0	11.9	2.3
CCOC(=O)N1CCC(NC(=O)c2cc(C(=O)Nc3ccc(S(=O)(=O)N4CCCCC4)cc3)ccc2CO)CC1	-9.1	-0.9	6.3	-0.8
CN(CC(=O)Nc1cc(Cl)ccc1C#N)C1CCS(=O)(=O)C1 (stereo not given)	.	.	-3.5	.
COc1ccccc1NC(=O)CN1CCN(CC(=O)Nc2ccc(C)c(F)c2)CC1	.	0.3	-8.0	-9.1
Cc1nc2ccccc2c2oc(C(=O)Nc3ccc4c(c3)OCCO4)cc12	-12.3	-28.3*	4.3	-1.2
Cc1[nH][nH]c(=O)c1/C=N/N1CCOCC1	-12.4	-27.0*	-2.1	-1.2
Cc1cc(C)cc(NC(=O)c2cccc(C(=O)Nc3cc(C)cc(C)c3)n2)c1	.	-2.6	12.9	26.9
O=C(c1ccc(Cl)cc1)C1C2C(=O)N(c3ccccc3)C(=O)C2C2CCCN21 (stereo not given)	81.3*	-29.5*	.	.
CCc1ccc[n+](-c2[nH]c(=O)sc2/C=N/N=C(\N)[O-])c1	-14.9	-3.0	-15.5	-6.6
SMILES	EBV gp42 block	MEX-5 binding	ZTA DNA inh	EBNA-1 inhibitor
COc1ccc(-c2cc(C(=O)N/N=C(\C)c3ccco3)c3ccccc3n2)c(OC)c1	.	-31.8*	1.6	-0.9
CNC(=O)/C(C#N)=C/c1ccc(-c2nc3ccccc3s2)o1	9.9	-67.3*	18.4	4.3
Cc1c(CC(=O)N[C@@H](C)C(=O)O)c(=O)oc2cc3oc4c(c3cc12)CCCC4	.	-0.7	-3.1	-4.2
CN1C[C@@H]2C(c3ccccc3)C3(c4ccc(C#N)cc4)CC2(C3)[C@H]1c1ccccc1 (stereo not given in full)	-19.7	0.9	-9.3	0.2
Cc1[nH]nc(NNC(=O)c2ccccc2)c1[N+](=O)[O-]	-2.8	-83.3*	1.6	-7.5
O=C(O)CCCCCn1c(SCC(=O)c2ccc(O)c(O)c2)nc2ccsc2c1=O	4.8	-26.9*	0.6	5.0
Cc1cc(S(=O)(=O)NCC(c2ccc(F)cc2)N2CCN(C)CC2)ccc1F (stereo not given)	.	1.0	-15.3	-7.8
O=C(NCc1ccccc1Cl)c1ccccc1CCc1ccccc1	-11.3	1.1	-12.1	-1.1
